Screening results (PubChem)
JMJD2E inh = JMJD2E (human) inhibition; B2RXH2; JMJD2E catalytic domain, FDH-coupled NADH fluorescence (FDH is formaldehyde dehydrogenase); Potency, µM (series often up to 57.1 µM), for inactives: at the top dose activity change, negative = inhibition, actives largely listed as inhibitors; 230,000 tested, 1.6% active; AID 2147;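 also: potency is read from the fitted curve at half-maximal effect; 0% = wells with enzyme and -100% = buffer wells without enzyme; nearly all actives have a fitted effect of over 50% in size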
ALDH1A1 inh = ALDH1A1 (human) enzyme inhibition; Purified ALDH1A1, NADH fluorescence, propionaldehyde substrate; Potency, µM (top dose mostly 75.3 µM), for the others: at the top dose activity, negative = inhibition, hits mostly inhibitors; 220,000 tested, 7.3% active; AID 1030;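 also: potency is read from the fitted curve at half-maximal effect; plate controls were no enzyme wells and a reference inhibitor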
Target sequence (P00352 whole entry, looked up): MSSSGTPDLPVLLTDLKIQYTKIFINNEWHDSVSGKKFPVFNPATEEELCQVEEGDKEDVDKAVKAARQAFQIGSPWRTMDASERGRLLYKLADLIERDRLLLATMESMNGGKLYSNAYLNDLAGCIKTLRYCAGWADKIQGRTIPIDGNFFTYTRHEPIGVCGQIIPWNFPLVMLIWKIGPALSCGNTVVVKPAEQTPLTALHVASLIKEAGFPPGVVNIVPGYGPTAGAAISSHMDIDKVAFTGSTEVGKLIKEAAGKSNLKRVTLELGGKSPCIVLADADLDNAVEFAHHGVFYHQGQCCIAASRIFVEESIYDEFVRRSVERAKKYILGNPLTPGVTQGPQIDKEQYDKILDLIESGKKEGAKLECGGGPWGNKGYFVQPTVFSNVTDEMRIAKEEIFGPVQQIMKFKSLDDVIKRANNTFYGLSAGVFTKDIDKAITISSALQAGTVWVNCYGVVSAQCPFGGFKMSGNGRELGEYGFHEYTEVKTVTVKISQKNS
NPSR antagonist = antagonists of human neuropeptide S receptor cAMP signaling; 220,000 tested, 1% active; Potency, µM (highest dose often 38.3 µM), inactives show top-dose activity change, negative = inhibition, hits mostly inhibitors; Q6W5P4; CHO-NPSR cells, cAMP TR-FRET, antagonist mode; AID 1461; active = well fitted curve in the direction sought with a large enough effect; inconclusive = small, poorly fitted or top-dose-only effect, or another doubt; inactive = no such curve, though single readings can be large; an effect the other way counts as inactive or inconclusive; also: potency is read from the fitted curve at half-maximal effect; nearly all actives have a fitted effect of over 50% in size
GoLoco inh red = inhibitors of human Gai1-RGS12 GoLoco interaction (red fluorophore). Potency, µM (top dose mostly 61.6 µM), for inactives: at the top dose activity, negative = inhibition, hits mostly inhibitors. Gai1:RGS12 GoLoco peptide FP, rhodamine, 10 min. 230,000 tested, 0.44% active. P63096. AID 880; active = well fitted inhibition curve with a large enough effect, not every such curve was filed as active; inactive = no such curve, though single readings can be large or run the other way; also: potency is read from the fitted curve at half-maximal effect; nearly all actives have a fitted effect of over 30% in size
Sfp PPTase inh = Sfp phosphopantetheinyl transferase inhibition; Q9F4F7; Biochemical Sfp PPTase activity, qHTS; Potency, µM, for the others: largest response in the series, negative = inhibition, usual class: inhibitors; 310,000 tested, 3.5% active; active = well fitted curve in the direction sought with a large enough effect; inconclusive = small, poorly fitted or top-dose-only effect, or another doubt; inactive = no such curve, though single readings can be large; an effect the other way counts as inactive or inconclusive;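 also: the enzyme is Sfp with the accession as filed and its product quenches rhodamine fluorescence; potency is read from the fitted curve at half-maximal effect; 0% = enzyme reaction without inhibitor and -100% = no enzyme wells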
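Reaction rates are the 30-min fluorescence difference (ex 525, em 598 nm) in wells containing 15 nM Sfp, 5 uM rhodamine-CoA and 12.5 uM BHQ-2-YbbR at pH 7.6 with 10 mM MgCl2.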
FBPA coupling cs = counter-screen for Giardia aldolase inhibitors: coupling enzyme system. AID 2472. coupling enzyme system counterscreen, AmpLite Red fluorescence. 290,000 tested, 0.67% active. activity change, negative = inhibition, % at 58.2 µM, hits read low; in the data active = activity change below about -30%
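Fluorescence at 525 nm excitation and 598 nm emission measured inhibition of the coupled detection system without aldolase. Compounds (at 57.5 uM final) were preincubated 10 min at room temperature with coupling enzyme reagent before a 20 min substrate/AmpLite Red step.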
Numbers without * were called inactive; ? = inconclusive; / = no result given; ! = a repeat was not active; [ ] = remark or other dose. Sampled rows, rich in hits. Any-hit rate of the full collection: about 8.5%. Unless noted, calls follow the shape of the dose curve; as a rule, active = well fitted inhibition curve with a large enough effect (not every such curve was filed as active); inconclusive = small, poorly fitted or top-dose-only effect, or another doubt; inactive = no such curve, though single readings can be large or run the other way. Unless noted, % is scaled to controls: 0 for no effect and ±100 for the full control effect.

SMILES	JMJD2E inh	ALDH1A1 inh	NPSR antagonist	GoLoco inh red	Sfp PPTase inh	FBPA coupling cs
NC1(C(=O)O)C[C@H](C(=O)O)[C@H](C(=O)O)C1 (some centres not stated)	-26.5%	-2.3%	/	3.6%	50.1µM*!	0.3
CC(=O)N1CCc2cc(S(=O)(=O)CCC(=O)Nc3ccccc3F)ccc21	/	/	/	/	5.0%	1.7
Cc1c(Cl)c(C(=O)NNC(=S)Nc2ccccc2)nn1C	10µM*	4.8%	-6.5%[46.1 µM]	1.8%	5.2%	1.1
COc1ccccc1CNc1ccnc(-c2cccnc2)n1	/	7.3%	/	2.3%	-21.8%	2.6
COc1cccc(-c2csc(N3CCN(C(=S)Nc4ccccc4)CC3)n2)c1	-2.1%	0.7%	-22.2%[46.1 µM]	7.2%	0.6%	-0.4
N#CC(C#N)=C1C=CC=CN1/C(=C\c1ccco1)C(=O)c1ccc(Cl)cc1	-11.6%	-7.4%	?	-9.4%	14.1µM*	0.2
COc1ccc(/C=C/C(=O)c2ccncc2)c2ccccc12	-29.5%	-102.7%	17.3%	-8.2%	?	-43.0*
COc1ccc(-n2nnc3c(SC(C(C)=O)C(=O)N(C)C)ncnc32)cc1 (configuration not stated)	/	/	/	/	17.8µM*	/
CCN1CCN(C(=O)NCc2ccccc2)CC1	?	/	10.1%	0.8%	-9.2%	1.1
CC(C)COc1cccc(C(=O)NC(=S)Nc2cccc(NC(=O)c3ccccc3Cl)c2)c1	5.5%	10µM*	-26.2%[46.1 µM]	2.7%	31.5%	-1.9
C/C(=N\NC(=O)CSc1nc(C)cc(C)n1)c1ccc([N+](=O)[O-])cc1	3.8%	-0.1%	20.1%	-1.3%	-10.7%	0.9
C=Cc1c(C)c2cc3[nH]c(cc4nc(cc5nc(cc1[nH]2)C(C)=C5CCC(=O)O)C(CCC(=O)O)=C4C)c(C)c3C=C	-12.4%	4.8%	?	12.6µM*!	0.5%	-13.6
O=C(COc1cccc(Cl)c1)N/N=C\c1cc2ccccc2nc1Cl	?	?	-15.5%	2.4%	-18.4%	0.6
Cc1cc2occ(CC(=O)NC3CCCc4ccccc43)c2cc1C (configuration not stated)	-10.6%	2.24µM*	-21.0%	0.4%	-8.2%	-6.3
COc1ccccc1/C=N/NC(=O)CCSc1ccccc1	-0.2%	-7.6%	14.0%	0.8%	-3.2%	-33.3*
Fc1ccc(Nc2ccc(-c3ccc(F)cc3)nn2)cc1	2.5%	-1.6%	-3.3%	-3.1%	10.4%	-2.3
Cc1ccc(NC(=S)N/N=C2\CCCCC2C)cc1 (configuration not stated)	1.5%	?	-24.4%	4.5%	-20.3%	2.1
Cc1ccc(NC(=O)COC(=O)CC2CCCC2)cc1Cl	-1.8%	22.4µM*	15.7%	10.3%	8.3%	-12.2
CCCCCCCCN=C(N)c1ccc(C(=O)OCC2CCCCC2)cc1	/	/	/	/	?	-0.6
CC(C)N(Cc1nccn1C)C(=O)CC1C(=O)NCCN1Cc1ccc(F)c(F)c1 (configuration not stated)	/	/	/	/	-5.8%	/
CCN(CC)c1ccc(/C=N/NC(=O)c2ccoc2C)c(O)c1	11.2µM*	/	?	3.9%	13.9%	-2.8
CCCCNC1=CC(=O)C(=O)c2ccccc21	-5.1%	?	8.2%	22.4%	12.2%	0.3
C[N+](C)(C)CCOC(=O)C1(c2ccccc2)CCCC1	-8.1%	4.4%	-8.0%[46.1 µM]	7.08µM*	13.6%	1.1
CN(C)[C@@H]1C(=O)C(C(=O)NCN2CCCC2)=C(O)[C@@]2(O)C(=O)C3=C(O)c4c(O)cccc4[C@@](C)(O)C3CC12 (some centres not stated)	?	?	-16.5%	-31.5%	50.1µM*	-39.4*
Cc1cc(C)c2c(=O)n(CC(=O)N3CCC(Cc4ccccc4)CC3)sc2n1	?	7.08µM*	-26.3%	-3.1%	7.94µM*	4.1
Cc1cc(C)c(NC(=S)NCC2CCN(C(C)c3ccccc3)C2)c(C)c1 (configuration not stated)	-3.1%	?	-0.4%	-4.3%	3.55µM*	-48.9*
CC(=O)c1ccc(N2CCN(c3ncccn3)CC2)c([N+](=O)[O-])c1	/	/	/	/	-10.9%	0.7
CC(C)(C)c1nc(NCCN2CCOCC2)c2nnn(Cc3ccccc3Cl)c2n1	0.0%	?	?	9.8%	4.2%	-3.7
